Experimental data reported in PubChem BioAssay (NCI).
Several values for one entry are separate records, joined by “and”; a condition that tells them apart may be missing. Equal values may be shown once. Compounds without any hit were thinned out: in the full panel of roughly 83,000, 20% have a hit.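 In brief: 96-well plates, 48 h treatment, single concentration, percent growth endpoint.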 Activity calls are given as the source filed them. Rule for the calls: active = growth percent below 10; inactive = the rest.

Columns and labels:
Assay in all cases: NCI-60 one-dose screen, 48 h (100 = growth as untreated, 0 = no growth, -100 = all killed)
HCT-15 colon = details: 10 µM unless noted
HT29 colon = system: HT29 colon
SNB-75 CNS = system: SNB-75 CNS
SNB-19 CNS = system: SNB-19 CNS
U251 CNS = details: 10 µM unless noted
PC-3 prostate = system: PC-3 prostate
UACC-62 melanoma = system: UACC-62 melanoma
LOX IMVI melanoma = system: LOX IMVI melanoma
SK-MEL-28 melanoma = system: SK-MEL-28 melanoma
SK-MEL-2 melanoma = system: SK-MEL-2 melanoma
EKVX NSCLC = details: 10 µM unless noted
SN12C renal = system: SN12C renal
TK-10 renal = system: TK-10 renal
ACHN renal = system: ACHN renal
CAKI-1 renal = system: CAKI-1 renal
A498 renal = system: A498 renal
CCRF-CEM leukemia = details: 10 µM unless noted
MOLT-4 leukemia = details: 10 µM unless noted
SK-MEL-5 melanoma = system: SK-MEL-5 melanoma
UO-31 renal = system: UO-31 renal

Measured: growth

Cc1ccc2c(ccc3c[n+]4c5ccccc5ccc4n32)c1
inactive: HCT-15 colon 79.6% | LOX IMVI melanoma; 10 µM unless noted 22.5% | EKVX NSCLC 22.4% | TK-10 renal; 10 µM unless noted 58.6% | ACHN renal; 10 µM unless noted 46.9% | CAKI-1 renal; 10 µM unless noted 67.8% | A498 renal; 10 µM unless noted 16% | CCRF-CEM leukemia 19.2%
active: HT29 colon; 10 µM unless noted 8.52% | SNB-75 CNS; 10 µM unless noted 8.15% | SNB-19 CNS; 10 µM unless noted 2.91% | U251 CNS -12.4% | PC-3 prostate; 10 µM unless noted 8.46% | UACC-62 melanoma; 10 µM unless noted -48.9% | SK-MEL-28 melanoma; 10 µM unless noted -28.1% | SK-MEL-2 melanoma; 10 µM unless noted -19.8% | SN12C renal; 10 µM unless noted 5.27% | MOLT-4 leukemia 8.93%

COc1ccc(-c2cscc2N)cc1
inactive: HT29 colon; 10 µM 97.7% | HT29 colon; 100 µM 52% | SNB-75 CNS; 10 µM 88.8% | SNB-75 CNS; 100 µM 51.9% | SNB-19 CNS; 10 µM 82.9% | SNB-19 CNS; 100 µM 57.6% | U251 CNS 38.5% [100 µM] | PC-3 prostate; 10 µM 98.4% | PC-3 prostate; 100 µM 41.4% | SK-MEL-5 melanoma; 10 µM 48.8% | SK-MEL-5 melanoma; 100 µM 33.1% | LOX IMVI melanoma; 10 µM unless noted 45.7% | SK-MEL-28 melanoma; 10 µM 96.4% | SK-MEL-28 melanoma; 100 µM 51.4% | SK-MEL-2 melanoma; 10 µM 95.1% | SK-MEL-2 melanoma; 100 µM 24.6% | EKVX NSCLC 51.4% [100 µM] | SN12C renal; 10 µM 71.2% | SN12C renal; 100 µM 55.1% | TK-10 renal; 10 µM 101% | TK-10 renal; 100 µM 74.4% | ACHN renal; 10 µM 54.7% | ACHN renal; 100 µM 40.7% | CAKI-1 renal; 10 µM 70.9% | CAKI-1 renal; 100 µM 29.2% | A498 renal; 10 µM 83.3% | A498 renal; 100 µM 80.6% | CCRF-CEM leukemia 31.3% [100 µM]

CCOC(=O)/C=C/c1ccc([N+](=O)[O-])o1
active: HCT-15 colon -3.85% | LOX IMVI melanoma; 10 µM unless noted -29.6% | ACHN renal; 10 µM unless noted 9.88% | CAKI-1 renal; 10 µM unless noted 9% | CCRF-CEM leukemia 7.26%
inactive: HT29 colon; 10 µM unless noted 36.7% | SNB-75 CNS; 10 µM unless noted 98.7% | SNB-19 CNS; 10 µM unless noted 97.2% | U251 CNS 82.6% | PC-3 prostate; 10 µM unless noted 93.4% | UACC-62 melanoma; 10 µM unless noted 32.6% | SK-MEL-28 melanoma; 10 µM unless noted 26.4% | SK-MEL-2 melanoma; 10 µM unless noted 85.3% | EKVX NSCLC 107% | SN12C renal; 10 µM unless noted 85.5% | TK-10 renal; 10 µM unless noted 40.7% | A498 renal; 10 µM unless noted 102%

CC1=CC(O)C2CC1C2(C)C (stereo not given)
inactive: HCT-15 colon 104% and 112% | HT29 colon; 10 µM unless noted 88.2% and 98.1% | SNB-75 CNS; 10 µM unless noted 84.6% and 95.3% | SNB-19 CNS; 10 µM unless noted 103% and 116% | U251 CNS 100% and 110% | PC-3 prostate; 10 µM unless noted 94.9% and 86.4% | LOX IMVI melanoma; 10 µM unless noted 98% and 105% | SK-MEL-28 melanoma; 10 µM unless noted 107% and 115% | SK-MEL-2 melanoma; 10 µM unless noted 92.8% | EKVX NSCLC 97.7% and 104% | SN12C renal; 10 µM unless noted 102% and 108% | UO-31 renal; 10 µM unless noted 93.8% and 73.6% | TK-10 renal; 10 µM unless noted 102% and 98.1% | CAKI-1 renal; 10 µM unless noted 94.4% and 85.8% | A498 renal; 10 µM unless noted 91% and 92.7% | CCRF-CEM leukemia 106% and 105% | MOLT-4 leukemia 91.9% and 93.3%

CC(C)(C)c1ccc(O)c(C2CCCCC2)c1
inactive: HCT-15 colon 102% | HT29 colon; 10 µM unless noted 87% | SNB-75 CNS; 10 µM unless noted 100% | SNB-19 CNS; 10 µM unless noted 122% | U251 CNS 101% | PC-3 prostate; 10 µM unless noted 95% | LOX IMVI melanoma; 10 µM unless noted 104% | SK-MEL-28 melanoma; 10 µM unless noted 110% | SK-MEL-2 melanoma; 10 µM unless noted 89% | EKVX NSCLC 115% | SN12C renal; 10 µM unless noted 97.5% | UO-31 renal; 10 µM unless noted 104% | TK-10 renal; 10 µM unless noted 92.2% | ACHN renal; 10 µM unless noted 103% | CAKI-1 renal; 10 µM unless noted 116% | A498 renal; 10 µM unless noted 107% | CCRF-CEM leukemia 47.9%

O=C(Nc1c(Cl)cccc1Cl)Oc1cccc2cccnc12
inactive: HT29 colon; 10 µM 79.4% | HT29 colon; 100 µM 55.3% | SNB-75 CNS; 10 µM 73.1% | SNB-75 CNS; 100 µM 20.8% | SNB-19 CNS; 10 µM 56.4% | SNB-19 CNS; 100 µM 25.8% | U251 CNS 19.5% [100 µM] | PC-3 prostate; 10 µM 41% | PC-3 prostate; 100 µM 19.3% | SK-MEL-5 melanoma; 10 µM 55.9% | SK-MEL-5 melanoma; 100 µM 14.4% | UACC-62 melanoma; 10 µM 20.2% | LOX IMVI melanoma; 10 µM 33.1% | SK-MEL-28 melanoma; 10 µM 73.9% | SK-MEL-28 melanoma; 100 µM 38.5% | SK-MEL-2 melanoma; 10 µM 79.8% | SK-MEL-2 melanoma; 100 µM 25.9% | SN12C renal; 10 µM 53.9% | SN12C renal; 100 µM 33.1% | UO-31 renal; 10 µM 17% | TK-10 renal; 10 µM 58.8% | TK-10 renal; 100 µM 22.4% | ACHN renal; 10 µM 38.8% | ACHN renal; 100 µM 12.1% | CAKI-1 renal; 100 µM 16.8% | A498 renal; 10 µM 98.2% | A498 renal; 100 µM 94.5%
active: UACC-62 melanoma; 100 µM -74.8% | LOX IMVI melanoma; 100 µM 7.87% | EKVX NSCLC -9.97% [100 µM] | UO-31 renal; 100 µM 6.51% | CAKI-1 renal; 10 µM -9.81% | CCRF-CEM leukemia 8.09% [100 µM]
